From PubChem BioAssay AID743110 (Vanderbilt Specialized Chemistry Center, 2013)
Measured potencies and affinities stand elsewhere. The source made the active and inactive calls.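 How the source made its calls: active means Blocks human M5 receptor in a calcium assay, with half-maximal inhibiting concentration under 10 µM; inactive means the rest.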

Molecular target: Muscarinic acetylcholine receptor M5 (Homo sapiens) (UniProt P08912)
Assay: inhibition of ACh-evoked human M5 signalling – cell-based, CHO-K1 hM5, Fluo-4 calcium flux, ACh EC80, dose response (AID 743110)
Conditions: series mostly up to 30 µM

Sequence of Muscarinic acetylcholine receptor M5 (Homo sapiens) (P08912 whole entry, looked up): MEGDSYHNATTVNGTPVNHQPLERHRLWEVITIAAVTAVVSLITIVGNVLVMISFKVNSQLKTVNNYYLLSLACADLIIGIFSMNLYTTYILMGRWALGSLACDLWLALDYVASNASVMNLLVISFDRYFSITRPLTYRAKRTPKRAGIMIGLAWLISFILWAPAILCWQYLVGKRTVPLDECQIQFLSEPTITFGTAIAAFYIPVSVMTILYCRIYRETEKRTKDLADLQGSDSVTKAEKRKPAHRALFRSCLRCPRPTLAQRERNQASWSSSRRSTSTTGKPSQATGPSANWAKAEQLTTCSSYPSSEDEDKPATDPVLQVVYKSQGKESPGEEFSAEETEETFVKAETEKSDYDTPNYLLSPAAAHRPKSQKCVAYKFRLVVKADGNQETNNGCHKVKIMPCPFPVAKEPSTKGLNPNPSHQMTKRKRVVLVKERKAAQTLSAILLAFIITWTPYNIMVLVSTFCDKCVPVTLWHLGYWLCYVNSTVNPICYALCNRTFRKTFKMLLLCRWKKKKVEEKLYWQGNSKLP

outcome, inactive:
CC(c1ccccn1)N(C)C(=O)c1cc(COc2cccc(Br)c2)on1 (stereo not given)
CC(=O)c1cccc(OCc2ccc(C(=O)N(C)C(C)c3ccccn3)cc2)c1 (stereo not given)
CC(=O)c1cccc(OCc2cc(C(=O)NC(C)c3ccccn3)no2)c1 (stereo not given)
CC(=O)c1cccc(OCc2cccc(C(=O)N(C)C(C)c3ccccn3)c2)c1 (stereo not given)
CC(=O)c1cccc(N(Cc2cc(C(=O)N(C)C(C)c3ccccn3)no2)C(=O)c2ccccc2)c1 (stereo not given)
